Drawing on PubChem BioAssay (Tox21), this text covers Potency for 40 compounds.

Several values for one entry are separate records, joined by “and”; a condition that tells them apart may be missing. Equal entries are not always repeated. Results filed as inconclusive are left out. Activity calls are given as the source filed them. The call rests on the fitted dose curve; in most records, active means well fitted inhibition curve with a large enough effect in the repeat runs; inconclusive means weak or mixed curves; inactive means no such curve, though single readings can be large or run the other way.
Potency means the concentration at half of the fitted maximal effect.

For this experiment, the target named is Cytochrome P450 2C19 (Homo sapiens) (UniProt P33261). Put plainly: Cytochrome P450 Family 2 Subfamily C Member 19 (CYP2C19) small molecule antagonists: luciferase reporter qHTS assay (AID 1671197). Further: nearly all actives have a fitted effect of over 65% in size. To be noted: P450-Glo CYP2C19 enzyme, luciferin luminescence, 1 h; series mostly up to 52.9 µM. The text has this: National Center for Advancing Translational Sciences [NCATS]
Cytochrome P450 2C19 (Homo sapiens), sequence (P33261 whole entry, looked up): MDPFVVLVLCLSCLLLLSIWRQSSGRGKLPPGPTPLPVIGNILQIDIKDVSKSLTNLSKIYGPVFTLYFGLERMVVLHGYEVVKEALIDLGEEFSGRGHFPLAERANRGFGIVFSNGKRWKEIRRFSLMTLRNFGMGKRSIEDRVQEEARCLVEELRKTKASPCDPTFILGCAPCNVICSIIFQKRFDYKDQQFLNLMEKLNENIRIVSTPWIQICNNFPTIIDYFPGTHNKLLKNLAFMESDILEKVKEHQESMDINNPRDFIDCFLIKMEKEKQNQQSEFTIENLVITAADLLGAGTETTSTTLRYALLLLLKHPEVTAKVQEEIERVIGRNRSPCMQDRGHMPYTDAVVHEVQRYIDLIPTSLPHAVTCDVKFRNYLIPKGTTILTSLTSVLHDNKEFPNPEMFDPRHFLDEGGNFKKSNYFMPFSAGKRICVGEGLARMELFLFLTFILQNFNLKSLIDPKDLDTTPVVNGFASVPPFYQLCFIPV
U.S. Environmental Protection Agency [EPA]
National Institutes of Environmental Health Sciences [NIEHS]
National Toxicology Program [NTP]
U.S. Food and Drug Administration [FDA]
Cytochrome P450 (CYP) enzymes are membrane-bound hemeproteins that play a key role in metabolism of drugs and xenobiotics. Evaluation of the effect of chemicals on CYP isozymes is useful to minimize the adverse drug reactions and toxicities in drug development process. Tox21 chemicals were tested for their effect on CYP enzyme activities by using P450-Glo (TM) screening systems (Promega Corporation, Madison, WI). These systems provide a luminescent method containing proluciferin substrates and are converted to luciferin products by CYP isozymes. The luciferin products formed are detected with a luciferin detection reagent, and the amount of light produced is proportional to CYP activity. P450-Glo (TM) CYP2C19 screening system (Catalog. No. V9880) was used to detect the compounds that interfere in CYP2C19 activity. The positive control compound used for CYP2C19 assay is ketoconazole (Sigma-Aldrich, St. Louis, MO).
Tox21 Assay Protocol Summary:
Two ul of enzyme-substrate mix was dispensed into medium binding white/solid 1536-well plates (Greiner Bio-One North America Inc., Monroe, NC) using a BioRaptr Flying Reagent Dispenser (FRD, Beckman Coulter, Brea, CA). Compounds dissolved in DMSO and positive control (ketoconazole) were transferred to the assay plates at 23 nl using a Pintool station (Wako, San Diego, CA). The assay plates were incubated at room temperature for 10 min. Then 2 ul of NADPH regeneration solution was added to each well of the assay plates using an FRD and incubated at 37C for 1 h. The reaction was stopped by adding 4 ul of detection reagent using an FRD and after 20 min incubation at room temperature the luminescence signal was measured using a ViewLux plate reader (Perkin Elmer, Shelton, CT). Data were expressed as relative luminescence units.
Background: Reporter assays use an easily measured gene product as a stand-in for the process of interest.
Take `CC1(C)CCC(C)(C)c2cc(C(=O)Nc3ccc(C(=O)O)cc3)ccc21`: the Potency entry was “inactive”.

Consider `Nc1ccccc1O`, for which the Potency was 19.7 µM (active).

As to `Cc1c(C)c2c(c(C)c1OC(=O)CCC(=O)O)CC[C@@](C)(CCC[C@H](C)CCC[C@H](C)CCCC(C)C)O2`, the Potency result is “inactive”.

Regarding `CCc1oc2ccccc2c1C(=O)c1cc(Br)c(O)c(Br)c1`, the Potency result is “inactive”.

On to `CC(C)(C)C(=O)OCOC(=O)[C@@H]1N2C(=O)[C@@H](NC(=O)[C@H](N)c3ccccc3)[C@H]2SC1(C)C`, for which the Potency result is “inactive”.

`NNc1nc(-c2ccccc2)cs1`: the Potency is 9.19 µM (active).

On to `O=CC=C(c1ccccc1)c1ccccc1`, for which the Potency was 18 µM (active).

In the case of `O=c1[nH]sc2cc(Cl)ccc12`, the Potency result was “inactive”.

With `CCCCCCCCCOC(=O)c1ccc(O)cc1`, the Potency was 1.97 µM (active).

Take `Cc1cccc2c1cc1ccc3cccc4ccc2c1c34`: the Potency entry was “inactive”.

As for `CCCCCCC[N+](CC)(CC)CCCCc1ccc(Cl)cc1`, the Potency result is “inactive”.

For `CO[Si](CCCNc1ccccc1)(OC)OC`, the Potency result is “inactive”.

As for `Cc1cc(O)c2ccccc2c1O`, the Potency is 11 µM (active).

Regarding `CCCC(=O)OC[C@@H](OC(=O)CCC)[C@@H](OC(=O)CCC)[C@H](Cn1c2nc(=O)[nH]c(=O)c-2nc2cc(C)c(C)cc21)OC(=O)CCC`, the Potency is 8.71 µM (active).

In the case of `C[n+]1cc2c3c(ccc2c2ccc4cc5c(cc4c21)OCO5)OCO3`, the Potency is 1.07 µM (active).

As for `CC(C)n1nc(-c2cc3cc(O)ccc3[nH]2)c2c(N)ncnc21`, the Potency was 0.49 µM (active).

As for `O=c1cc(-c2ccc(O)cc2)oc2cc(O)cc(O)c12`, the Potency was 32.1 µM (active) and 39.9 µM (active).

Consider `CCC(C)Nc1ccc(NC(C)CC)cc1` (stereo not given), for which the Potency was 1.82 µM (active).

For `Cc1[nH]nc2c1N=C(c1ccccc1Cl)c1cc([N+](=O)[O-])ccc1N2`, the Potency is 17.8 µM (active).

With `C=C(C)C(=O)OCC[N+](C)(C)C`, the Potency result is “inactive”.

Consider `C=CC(=O)OCC(CO)(COC(=O)C=C)COC(=O)C=C`, for which the Potency is 25.3 µM (active) and 22.4 µM (active).

As to `CNc1ccc(O)cc1`, the Potency is 15.9 µM (active).

Take `CCC1=C[C@@H]2CN(C1)Cc1c([nH]c3ccccc13)[C@@](C(=O)OC)(c1cc3c(cc1OC)N(C)[C@H]1[C@@](O)(C(=O)OC)[C@H](OC(C)=O)[C@]4(CC)C=CCN5CC[C@]31[C@@H]54)C2`: the Potency result was “inactive”.

Consider `Cc1ccc(O)c2ncccc12`, for which the Potency result is “inactive”.

Take `CC(=O)SC[C@@H](Cc1ccccc1)C(=O)NCC(=O)OCc1ccccc1`: the Potency was 0.617 µM (active).

Regarding `CS(=O)(=O)CCNCc1ccc(-c2ccc3ncnc(Nc4ccc(OCc5cccc(F)c5)c(Cl)c4)c3c2)o1`, the Potency is 8.71 µM (active).

`CCCCCCCC/C=C\CCCCCCCCOCCO`: the Potency was 46.3 µM (active).

For `Oc1ccc2cc(SSc3ccc4cc(O)ccc4c3)ccc2c1`, the Potency was 35.6 µM (active).

Regarding `CCC(CN)=C(c1ccccc1)c1ccccc1`, the Potency was 4.36 µM (active).

As to `CCCCCCCCOc1ccccc1C(=O)Nc1ccc(C(=O)OCC[N+](C)(CC)CC)cc1`, the Potency was 3.89 µM (active).

For the compound `CCCCCCCCCCC=O`, the Potency entry was “inactive”.

As to `CN1CCC(Nc2ncc3ncnc(Nc4ccc(F)c(Cl)c4)c3n2)CC1`, the Potency entry is “inactive”.

Turning to `CCCCN1CCCC[C@H]1C(=O)Nc1c(C)cccc1C`, the Potency result was “inactive”.

In the case of `O=C(Oc1ccccc1)c1ccccc1C(=O)Oc1ccccc1`, the Potency was 15.9 µM (active).

In the case of `CCCCCOC(=O)CCCC`, the Potency result was “inactive”.

As to `CCCN(CCC)c1c([N+](=O)[O-])cc(C(F)(F)F)c(N)c1[N+](=O)[O-]`, the Potency was 2 µM (active).

With `C/C=C1/C(=O)C[C@H]2[C@@H]3CCC4=CC(=O)CC[C@]4(C)[C@H]3CC[C@]12C`, the Potency was 3.98 µM (active).

Regarding `CC1=C(/C=C/C(C)=C/C=C/C(C)=C/C=O)C(C)(C)CCC1`, the Potency is 39.7 µM (active).

As to `Fc1ccc(C(c2ccc(F)cc2)N2CCN(C/C=C/c3ccccc3)CC2)cc1`, the Potency entry was “inactive”.

Consider `C[C@@H](NCCCc1cccc(C(F)(F)F)c1)c1cccc2ccccc12`, for which the Potency is 8.71 µM (active).
